PubChem BioAssay (Tox21)
Inconclusive results are not listed. The source made the active and inactive calls. Unless noted, calls follow the shape of the dose curve; as a rule, active = well fitted curve in the direction sought with a large enough effect in the repeat runs; inconclusive = weak or mixed curves; inactive = no such curve, though single readings can be large; an effect the other way counts as inactive or inconclusive.

What was measured:
[1] = qHTS assay to identify aromatase inhibitors - cell viability counter screen (AID 743084);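 also: cells stimulated with testosterone during compound exposure; nearly all actives have a fitted effect of over 55% in size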
[2] = qHTS assay to identify small molecule that activate the aryl hydrocarbon receptor (AhR) signaling pathway - cell viability counter screen (AID 743086);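 also: HepG2 liver cells carrying the AhR DRE luciferase reporter; series mostly up to about 70 µM; nearly all actives have a fitted effect of over 45% in size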
In short: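 Cytotoxicity counter screen: CellTiter-Fluor signal (30 min, 37 C) in 4000 HepG2 cells/well carrying the DRE-luciferase reporter, following 24 h compound exposure at 37 C.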

[3] = qHTS assay to identify small molecule antagonists of the peroxisome proliferator-activated receptor gamma (PPARg) signaling pathway - cell viability counter screen (AID 743194); conditions: Potency: co-treated with 50 nM rosiglitazone; also: nearly all actives have a fitted effect of over 55% in size
In short: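 Viability was measured as CellTiter-Glo luminescence in GeneBLAzer PPARg UAS-bla HEK293H cells. These cells had been exposed 17 h at 37 C to compounds together with rosiglitazone at 50 nM final, with the beta-lactamase readout taken in the same wells.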

[4] = qHTS assay for small molecule agonists of the antioxidant response element (ARE) signaling pathway - cell viability counter screen (AID 743203; calls by dose curve; also: nearly all actives have a fitted effect of over 55% in size)
In short: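 Cytotoxicity was tested in parallel with the ARE reporter screen. ARE-bla HepG2 cells were exposed to compounds for 16 hrs, and viability was taken from CellTiter-Glo luminescence.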

[5] = qHTS assay for small molecule activators of the heat shock response signaling pathway - cell viability counter screen (AID 743209); also: nearly all actives have a fitted effect of over 50% in size
In short: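 Cytotoxicity counter screen run in parallel with the HSE beta-lactamase reporter, using the same wells. HeLa HSE-bla cells received compound for 5 h at 37 C; ATP-based CellTiter-Glo luminescence was measured after 30 min at room temperature.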

[6] = qHTS assay for small molecule activators of the heat shock response signaling pathway (AID 743210; active = well fitted activation curve with a large enough effect in the signal ratio in the repeat runs, with a control signal flat, not every such curve was filed as active; the % refers to the signal ratio; also: series mostly up to about 63 µM)
In short: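 Compound exposure lasted 5 h at 37 C in HeLa cells carrying a heat-shock-element-driven beta-lactamase reporter. Read-out: fluorescence intensity after 2.5 h room-temperature loading with LiveBLAzer B/G FRET substrate.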

[7] = qHTS assay to identify small molecule agonists of the peroxisome proliferator-activated receptor delta (PPARd) signaling pathway - cell viability counter screen (AID 743211); also: nearly all actives have a fitted effect of over 55% in size
In short: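 Counter screen for cytotoxicity run in parallel with the PPARd reporter screen. Beta-lactamase reporter HEK293H cells exposed to compounds 17 h; ATP-based CellTiter-Glo luminescence quantified viability.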

[8] = qHTS assay to identify small molecule antagonists of the peroxisome proliferator-activated receptor delta (PPARd) signaling pathway - cell viability counter screen (AID 743213); also: nearly all actives have a fitted effect of over 50% in size
In short: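 CellTiter-Glo was added to PPARd-bla HEK293H wells following 17 h compound treatment in the presence of 300 nM L165041. Luminescence was recorded after 30 min at room temperature.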

[9] = qHTS assay to identify small molecule antagonists of the farnesoid-X-receptor (FXR) signaling pathway - cell viability counter screen (AID 743221; active = well fitted cell-killing curve with a large enough effect in the repeat runs, not every such curve was filed as active; also: nearly all actives have a fitted effect of over 50% in size)
In short: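 Multiplexed counter screen: viability of FXR-bla HEK 293T cells under agonist stimulation by chenodeoxycholic acid (50 uM, final) and test compound for 16 h at 37 C, measured by CellTiter-Glo luminescence in the reporter wells.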

[10] = biological target: Vitamin D3 receptor (Homo sapiens) (UniProt P11473); assay: qHTS assay to identify small molecule agonists of the vitamin D receptor (VDR) signaling pathway (AID 743222; calls by dose curve)
Sequence of Vitamin D3 receptor (Homo sapiens) (P11473 whole entry, looked up): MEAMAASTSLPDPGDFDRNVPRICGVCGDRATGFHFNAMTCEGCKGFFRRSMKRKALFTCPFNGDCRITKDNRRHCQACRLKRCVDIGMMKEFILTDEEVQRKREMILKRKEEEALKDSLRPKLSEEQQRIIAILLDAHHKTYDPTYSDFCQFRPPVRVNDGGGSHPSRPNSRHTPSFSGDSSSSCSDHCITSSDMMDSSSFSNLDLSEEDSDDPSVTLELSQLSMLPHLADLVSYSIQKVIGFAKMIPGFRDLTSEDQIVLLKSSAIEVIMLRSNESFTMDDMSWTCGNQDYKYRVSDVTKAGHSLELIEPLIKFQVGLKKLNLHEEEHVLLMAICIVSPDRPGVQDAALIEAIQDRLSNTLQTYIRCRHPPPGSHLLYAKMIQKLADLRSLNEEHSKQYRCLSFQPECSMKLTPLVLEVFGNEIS
In short: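 Cells carrying a VDR-driven beta-lactamase reporter are seeded at 2,000 per well and rested 4 h. Compounds in DMSO are added for 16 h at 37C, and FRET substrate fluorescence is measured after 2 h at room temperature.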

[11] = biological target: Vitamin D3 receptor (Homo sapiens) (UniProt P11473); assay: qHTS assay to identify small molecule antagonists of the vitamin D receptor (VDR) signaling pathway (AID 743223; active = well fitted inhibition curve with a large enough effect in the signal ratio in the repeat runs, not every such curve was filed as active; the % refers to the signal ratio)
In short: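 Cells carrying a VDR-driven beta-lactamase reporter (VDR-bla) were co-treated with compound and 3 nM final 1alpha,25-dihydroxyvitamin D3 for 16 h at 37C; reporter activity was measured as FRET substrate fluorescence after 2 h at room temperature.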

[12] = biological target: Peroxisome proliferator-activated receptor gamma (Homo sapiens) (UniProt P37231); assay: qHTS assay to identify small molecule antagonists of the peroxisome proliferator-activated receptor gamma (PPARg) signaling pathway (AID 743191; calls by dose curve; also: series mostly up to about 63 µM; nearly all actives have a fitted effect of over 30% in size)
Sequence of Peroxisome proliferator-activated receptor gamma (Homo sapiens) (P37231 whole entry, looked up): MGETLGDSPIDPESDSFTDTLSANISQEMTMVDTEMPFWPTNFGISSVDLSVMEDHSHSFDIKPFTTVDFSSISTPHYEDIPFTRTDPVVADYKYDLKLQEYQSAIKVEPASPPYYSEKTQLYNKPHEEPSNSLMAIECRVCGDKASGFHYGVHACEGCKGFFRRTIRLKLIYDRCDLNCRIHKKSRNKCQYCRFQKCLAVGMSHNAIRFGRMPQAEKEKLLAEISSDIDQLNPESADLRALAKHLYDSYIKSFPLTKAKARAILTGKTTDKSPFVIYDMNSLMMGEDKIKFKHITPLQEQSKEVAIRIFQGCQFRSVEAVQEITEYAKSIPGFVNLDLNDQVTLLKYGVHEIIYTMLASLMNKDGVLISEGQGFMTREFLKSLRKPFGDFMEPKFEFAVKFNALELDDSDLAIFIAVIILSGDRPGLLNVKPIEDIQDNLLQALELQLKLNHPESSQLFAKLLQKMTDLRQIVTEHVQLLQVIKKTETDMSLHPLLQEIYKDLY
In short: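 Beta-lactamase reporter under UAS control in HEK293H PPARg-bla cells; compound treatment 17 h at 37C. Read-out: fluorescence intensity after 1 h room-temperature incubation with LiveBLAzer B/G FRET substrate.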

[13] = qHTS assay for small molecule agonists of the antioxidant response element (ARE) signaling pathway (AID 743202; active = well fitted activation curve with a large enough effect in the signal ratio in the repeat runs, not every such curve was filed as active; the % refers to the signal ratio)
In short: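 After 16 hours of compound treatment at 37 C, HepG2 cells with a stably integrated ARE-driven beta-lactamase reporter were loaded 2 hours at room temperature with LiveBLAzer B/G FRET substrate and fluorescence intensity measured.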

[14] = biological target: Peroxisome proliferator-activated receptor delta (Homo sapiens) (UniProt Q03181); assay: qHTS assay to identify small molecule agonists of the peroxisome proliferator-activated receptor delta (PPARd) signaling pathway (AID 743212; calls by dose curve)
Sequence of Peroxisome proliferator-activated receptor delta (Homo sapiens) (Q03181 whole entry, looked up): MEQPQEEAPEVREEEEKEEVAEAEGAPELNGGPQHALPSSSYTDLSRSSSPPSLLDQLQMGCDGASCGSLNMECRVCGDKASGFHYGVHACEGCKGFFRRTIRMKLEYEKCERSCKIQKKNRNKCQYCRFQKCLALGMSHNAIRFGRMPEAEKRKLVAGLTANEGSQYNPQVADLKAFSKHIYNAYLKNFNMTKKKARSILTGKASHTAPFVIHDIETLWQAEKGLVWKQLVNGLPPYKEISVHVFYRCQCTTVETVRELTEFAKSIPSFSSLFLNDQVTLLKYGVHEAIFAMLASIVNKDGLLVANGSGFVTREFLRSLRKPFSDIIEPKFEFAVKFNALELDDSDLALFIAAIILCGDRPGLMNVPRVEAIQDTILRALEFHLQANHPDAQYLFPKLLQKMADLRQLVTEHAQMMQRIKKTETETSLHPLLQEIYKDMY
In short: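 Beta-lactamase reporter readout: a ratiometric FRET signal from the LiveBLAzer substrate after 2 h at room temperature. Compound exposure at 37 °C in PPARδ-bla HEK293H cells driven by an upstream activator sequence.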

[15] = biological target: Bile acid receptor (Homo sapiens) (UniProt Q96RI1); assay: qHTS assay to identify small molecule antagonists of the farnesoid-X-receptor (FXR) signaling pathway (AID 743217; active = well fitted inhibition curve with a large enough effect in the signal ratio in the repeat runs, not every such curve was filed as active; the % refers to the signal ratio)
Sequence of Bile acid receptor (Homo sapiens) (Q96RI1 whole entry, looked up): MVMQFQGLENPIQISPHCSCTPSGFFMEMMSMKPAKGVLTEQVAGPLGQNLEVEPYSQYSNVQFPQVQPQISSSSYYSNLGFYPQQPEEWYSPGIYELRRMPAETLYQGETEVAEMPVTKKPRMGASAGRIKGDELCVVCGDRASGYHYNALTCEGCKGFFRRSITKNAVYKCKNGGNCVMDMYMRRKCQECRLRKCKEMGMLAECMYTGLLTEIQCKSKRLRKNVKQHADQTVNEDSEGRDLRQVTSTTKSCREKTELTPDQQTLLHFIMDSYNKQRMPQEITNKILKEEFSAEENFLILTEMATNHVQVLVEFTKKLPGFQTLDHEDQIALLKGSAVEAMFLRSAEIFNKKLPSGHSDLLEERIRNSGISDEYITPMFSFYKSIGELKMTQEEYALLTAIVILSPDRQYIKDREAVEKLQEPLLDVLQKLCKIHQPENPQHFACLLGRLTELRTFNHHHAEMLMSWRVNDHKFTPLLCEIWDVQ
In short: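 Cells carrying a UAS-driven beta-lactamase reporter (GeneBLAzer FXR-UAS-bla HEK 293T) were plated and rested 5 h at 37 °C. Compounds in DMSO were added alongside chenodeoxycholic acid agonist at 50 uM final and left 16 h at 37 °C before FRET substrate readout.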

[16] = biological target: Peroxisome proliferator-activated receptor delta (Homo sapiens) (UniProt Q03181); assay: qHTS assay to identify small molecule antagonists of the peroxisome proliferator-activated receptor delta (PPARd) signaling pathway (AID 743215; active = well fitted inhibition curve with a large enough effect in the signal ratio in the repeat runs, not every such curve was filed as active; the % refers to the signal ratio;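 also: cells stimulated with agonist L165041 at 300 nM final during compound exposure; series mostly up to about 62 µM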)
In short: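 Cells: HEK293H with a UAS-driven beta-lactamase reporter responsive to PPARd. Compounds were co-added with L165041 (300 nM, final) and incubated 17 h at 37 C before a 2 h room-temperature FRET substrate step and fluorescence reading.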

[17] = qHTS assay to identify small molecule agonists of the farnesoid-X-receptor (FXR) signaling pathway - cell viability counter screen (AID 743218); also: nearly all actives have a fitted effect of over 45% in size
In short: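 Cells were seeded, left 5 h at 37 C and 5% CO2, then dosed with compound in DMSO for 16 h. After the beta-lactamase FRET read, CellTiter-Glo was added and luminescence measured 30 min later.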

[18] = biological target: Bile acid receptor (Homo sapiens) (UniProt Q96RI1); assay: qHTS assay to identify small molecule agonists of the farnesoid-X-receptor (FXR) signaling pathway (AID 743220; active = well fitted activation curve with a large enough effect in the signal ratio in the repeat runs, not every such curve was filed as active; the % refers to the signal ratio)
In short: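 FXR-UAS-bla HEK 293T cells carrying a UAS-driven beta-lactamase reporter were plated for 5 h at 37C/5% CO2, then exposed to DMSO-dissolved Tox21 10K compounds for 16 h at 37C. A LiveBLAzer B/G FRET substrate was loaded for 2 h at room temperature before fluorescence reading.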

Measured: Potency

CC1=NNC(=O)N(/N=C/c2cccnc2)C1
inactive: [1] | [2] | [3] | [4] | [5] | [6] | [7] | [8] | [9] | [10] | [11]

Cc1ncc(CNC(=O)N(CCCl)N=O)c(N)n1
inactive: [1] | [2] | [12] | [3] | [13] | [4] | [5] | [6] | [7] | [14] | [8] | [15] | [9]

CCOC(=O)CP(=O)(OCC)OCC
inactive: [1] | [2] | [3] | [4] | [5] | [6] | [7] | [14] | [8] | [16] | [15] | [17] | [9]

CNC(=O)Oc1ccccc1C1OCCO1
inactive: [1] | [2] | [12] | [3] | [13] | [4] | [7] | [14] | [8] | [16] | [15] | [17] | [18] | [9] | [10] | [11]

CCC(C)(C)c1cc(-n2nc3ccccc3n2)c(O)c(C(C)(C)CC)c1
inactive: [1] | [2] | [3] | [13] | [4] | [5] | [6] | [7] | [14] | [8] | [16] | [17] | [9] | [10] | [11]

Nc1cc2c3c(c1)C(c1ccccc1)=N[C@@H](NC(=O)c1cccnc1)C(=O)N3CC2
inactive: [1] | [2] | [12] | [3] | [13] | [4] | [5] | [6] | [7] | [14] | [8] | [16] | [17] | [9] | [10]

CCCCOP(=O)(O)OCCCC
inactive: [1] | [2] | [3] | [13] | [4] | [5] | [6] | [7] | [14] | [8] | [16] | [15] | [17] | [9]

COCC(=O)N(c1c(C)cccc1C)N1CCOC1=O
inactive: [1] | [2] | [13] | [4] | [5] | [6] | [7] | [14] | [8] | [16] | [15] | [17] | [18] | [9] | [10] | [11]
